# Data: PubChem BioAssay AID720706 (Broad Institute, 2013)
# Screen size: about 350,000 compounds; about 5,500 (1.6%) were called active.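 The calls were made as follows: active = significant combined selectivity score with lowered wild-type GFP, culture density cut under 30%, mutant RFP and density less affected; inactive = any of these conditions unmet.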 What follows is part of a selection rich in actives, with near analogues and random picks from the rest.
# Experiment: reduced GFP signal of wild-type E. coli, primary screen, bacterial rRNA inhibitor project, GFP/RFP fluorescence, OD600, single point (AID 720706)
# Conditions: E. coli WT GFP vs humanized-ribosome RFP mutants, 24 h; GFP signal change (wild-type ribosome): stronger effect = lower value, DMSO median 0, no signal -100; OD600 change: measured here: OD600 growth, DMSO median 0, no signal -100; RFP signal change: measured here: RFP humanized mutant strains, DMSO median 0, no signal -100, concentration not given here
SMILES,GFP signal change (wild-type ribosome),OD600 change [%],RFP signal change [%]
Cc1cc2ccccn2c1C(=O)c1cccc(S(=O)(=O)N2CCOCC2)c1,-23.1% (active),-17.5,2.76
C[C@@H]1CN([C@H](C)CO)C(=O)c2cccc(NC(=O)C3CC3)c2O[C@@H]1CN(C)C(=O)Nc1ccccc1,4.57% (inactive),10.7,-0.0555
O=C(Cc1cccs1)N/N=C/c1ccc(OCc2ccccc2)cc1,6.88% (inactive),-2.65,-8.12
COc1ccc(-c2cn(CC[C@@H]3CC[C@@H](NS(=O)(=O)c4ccccc4C)[C@H](CO)O3)nn2)cc1,-0.161% (inactive),0.015,1.23
CC(C)CNS(=O)(=O)c1ccc(CCC(=O)NCc2ccc(Cl)cc2)cc1,10.8% (inactive),11.2,-2.51
CCCNC(=O)C[C@@H]1C[C@H]2c3cc(NC(=O)Nc4ccccc4F)ccc3O[C@H]2[C@H](CO)O1,-3.87% (inactive),-12.4,1.51
Cc1nn(C(C)(C)C)c(OC(=O)CC(C)C)c1S(=O)(=O)c1ccccc1,-21.5% (active),-14.2,-1.55
O=C(Nc1ccccc1Cl)Nc1cccc2cccnc12,-27.2% (active),-17.3,-8.08
O=S1(=O)CCOC[C@H](Cc2ccccc2)N1Cc1ccccc1Br,-13.5% (inactive),-12.2,-2.23
C[C@H](CO)N1C[C@H](C)[C@H](CN(C)C(=O)Nc2cccc3ccccc23)OCCCC[C@H](C)Oc2ccc(NC(=O)Nc3ccc4c(c3)OCO4)cc2C1=O,2.1% (inactive),5.33,-1.79
O=C1Nc2ccccc2NC(c2ccc3c(c2)OCO3)=C1N(Cc1ccc(F)cc1)C(=O)c1ccco1,-28.3% (active),-22.6,8
C(=N\Nc1ccc2ccccc2n1)/c1ccc2c(c1)OCO2,-21.9% (active),16.6,-0.634
CC(=O)Nc1ccc(NC(=O)C2CCCN(S(=O)(=O)c3ccc(Cl)cc3)C2)cc1 (stereo not given),6.79% (inactive),9.12,-1.21
CC1CCCCC1NC(=O)COC(=O)Cc1ccc(Br)cc1 (stereo not given),-12.8% (inactive),-7.61,2.98
O=C(c1ccc(F)cc1)N1CC(=O)N2[C@H](CO)[C@H](c3ccc(-c4ccccc4F)cc3)[C@@H]2C1,0.409% (inactive),-9.64,3.17
COc1ccc(NS(=O)(=O)c2ccc(N3CCN(CCO)CC3)c([N+](=O)[O-])c2)cc1,-3.32% (inactive),8.86,0.35
O=c1[nH]n2c(-c3ccccc3)nc(O)c2c2ccccc12,-31.6% (active),-7.74,0.585
O=C(c1ccc(N2CCOCC2)c([N+](=O)[O-])c1)N1CCN(c2ccccc2F)CC1,-19.6% (inactive),-35.6,-4.01
C=CCn1c(-c2sc(-c3ccccc3)nc2C)n[nH]c1=S,-24.3% (active),-5.31,7.62
CCN(CC)CCN(C(=O)c1ccc2c(c1)CCCC2)c1nc2c(OC)cccc2s1,-52.2% (inactive),-75.4,-16.6
COC(=O)c1cc(OC)ccc1-c1ccc(OC)cc1,-32.6% (active),-15.3,-6.08
O=C(c1ccc(F)cc1)N1CC(=O)N2[C@@H](CO)[C@H](c3ccc(C4=CCCC4)cc3)[C@@H]2C1,4.17% (inactive),4.94,-0.136

SMILES,GFP signal change (wild-type ribosome),OD600 change [%],RFP signal change [%]
CC(=O)N(C)C[C@@H]1Oc2ccc(NC(=O)NC(C)C)cc2C(=O)N(C)C[C@H]1C,1.73% (inactive),-0.17,-0.644
C[C@H](CO)N1C[C@H](C)[C@H](CN(C)C(=O)C2CC2)Oc2ncc(C#Cc3ccccc3)cc2C1=O,-0.859% (inactive),2.9,-0.79
COCc1cn(CC[C@H]2CC[C@H](NC(=O)Cc3cccnc3)[C@H](CO)O2)nn1,-2.43% (inactive),-1.71,-2.1
CCCNC(=O)N1[C@H](CO)[C@@H]2c3ccccc3N(C(=O)C3CC3)C[C@@H]21,6.32% (inactive),5.65,0.0995
CCNC(=O)Nc1ccc2c(c1)C(=O)N(C)[C@@H]1CC[C@@H](CC(=O)NCCOC)O[C@@H]1CO2,4.01% (inactive),1.31,-0.262
Cn1nc(-c2ccccc2)c2cc([N+](=O)[O-])ccc21,0.085% (inactive),1.86,-0.696
O=C(NCCCc1ccccc1)C(=O)c1c[nH]c2ccccc12,0.21% (inactive),-1.22,-2.69
C[C@H](O)C#Cc1cnc2c(c1)C(=O)N([C@H](C)CO)C[C@H](C)[C@@H](CN(C)C(=O)Nc1ccc(F)cc1)O2,1.18% (inactive),9.67,-3.38
CCOc1ccccc1N1CCN(C(=O)c2ccc3[nH]c(C)c(C)c3c2)CC1,-34.6% (active),-17.6,7.07
CCN(/N=C/c1ccc(N(C)C)cc1)c1nc2ccccc2[nH]1,-22.8% (active),-10.9,-2.86
COc1cccc(OC)c1C(=O)NC(=S)NCc1ccco1,10.3% (inactive),5.07,-0.715
Cc1ccc(C)c(NC(=O)NNC(=O)c2ccc3ccccc3c2O)c1,7.08% (inactive),7.28,-0.547
COc1ccc(C#Cc2ccc([C@H]3[C@@H](CO)N4CCCCN(S(=O)(=O)c5cn(C)cn5)C[C@H]34)cc2)cc1,-58.4% (inactive),-77.4,-16.4
C[C@@H]1CN([C@H](C)CO)C(=O)Cc2cc(N(C)C)ccc2O[C@H]1CN(C)C(=O)NC1CCCCC1,-0.659% (inactive),5.18,-1.29
CC(C)(C)C(=O)/C(C#N)=C/c1ccc(O)cc1,19.8% (inactive),5.69,-9.62
C[C@H](CO)N1C[C@H](C)[C@@H](CN(C)C(=O)C2CC2)Oc2cc(C#CC(C)(C)O)ccc2S1(=O)=O,1.02% (inactive),10.5,-2.74
COc1ccc(S(=O)(=O)Nc2ccc3c(c2)CC(=O)N([C@@H](C)CO)C[C@@H](C)[C@@H](CN(C)Cc2ccc(C(=O)Nc4ccccc4N)cc2)O3)cc1,-5.01% (inactive),-12,2.02
Cc1cccc(-c2ccc([C@H]3[C@H](CO)N4CCCCN(S(=O)(=O)c5cn(C)cn5)C[C@@H]34)cc2)c1,2.02% (inactive),3.81,1.54
COc1ccc(CNC(=O)/C(C#N)=C/c2cccc(OC)c2OC)cc1,-12.3% (inactive),-6.5,1.12
C[C@@H]1CN([C@H](C)CO)C(=O)Cc2cc(NC(=O)C3CCCCC3)ccc2O[C@@H]1CN(C)Cc1ccc(C(F)(F)F)cc1,-2.69% (inactive),1.55,2.15
COc1ccc(C#Cc2ccc([C@H]3[C@H]4CN(C(=O)c5cccnc5)CC(=O)N4[C@H]3CO)cc2)cc1,0.302% (inactive),-5.28,2.11
CN[C@H]1C[C@H]2c3[nH]c4c(-c5ccccc5)cccc4c3CCN2C(=O)[C@H]1[C@H](C)O,-35.6% (inactive),-70.1,-2.51

SMILES,GFP signal change (wild-type ribosome),OD600 change [%],RFP signal change [%]
C[C@H](CO)N1C[C@H](C)[C@H](CN(C)CC2CCCCC2)Oc2ccc(NC(=O)CCCCCC(=O)Nc3ccccc3N)cc2C1=O,3.67% (inactive),1.29,2.33
Cc1snc(SCc2c(F)cccc2Cl)c1C#N,-4.85% (inactive),-10.8,-3.63
Cc1ccc(N2C(=O)S/C(=C/c3cn(C)c4ccccc34)C2=O)cc1,5.23% (inactive),9.33,6.02
C[C@@H]1CN([C@@H](C)CO)S(=O)(=O)c2ccc(C#Cc3ccc(F)cc3)cc2O[C@@H]1CN(C)CC1CC1,3.12% (inactive),-6.33,12.1
Cn1nc(-c2ccc(Cl)cc2)c2cc(C(=O)NCc3ccco3)sc21,-29.9% (inactive),-25.9,-16.6
C[C@H](CO)N1C[C@H](C)[C@H](CN(C)Cc2ccc(C(=O)Nc3ccccc3N)cc2)Oc2ccc(NC(=O)Nc3ccccc3)cc2CC1=O,-24.5% (inactive),-22.3,1.58
C=CCOC(=O)c1ccccc1C(=O)OCC=C,7.54% (inactive),7.92,12
CCCNC(=O)N1CC2(CN(C(=O)C3CCCCC3)C2)c2c([nH]c3cc(OC)ccc23)[C@@H]1CO,-0.587% (inactive),-2.63,-0.961
OCc1ccc(OCCCOc2cccc3cccnc23)cc1,-10.7% (inactive),-8.81,-4.97
Cc1ccc(C(=O)NCC(=O)OCC(=O)Nc2cccc(S(=O)(=O)N3CCCC3)c2)cc1C,-20.9% (active),-2.78,-2.48
COc1cnc(-c2ccccn2)nc1Oc1ccc(C(C)(C)C)cc1,-55.5% (inactive),-80,-19.6
COc1cccc(S(=O)(=O)N2C[C@@H](O)COC[C@H]3O[C@@H](CC(=O)N4CCOCC4)CC[C@@H]32)c1,0.378% (inactive),-0.728,-3.58
O=C(Nc1ccc(F)cc1)N1CCCC(c2nc3c(nnn3Cc3ccccc3Cl)c(=O)[nH]2)C1 (stereo not given),5.54% (inactive),16.4,5.16
CN(C)C(=O)[C@H]1[C@H](CO)[C@H]2Cn3c(ccc(-c4ccc(F)cc4)c3=O)[C@H]2N1C(=O)c1ccccn1,3.15% (inactive),9.51,0.335
COc1ccc(N2CCN(C(=O)CCNC(=O)c3ccc(Br)cc3)CC2)cc1,4.67% (inactive),3.67,-1.33
O=C(NCC[C@H]1CC[C@H](NS(=O)(=O)c2ccccc2)[C@H](CO)O1)c1cc(Cl)cc(Cl)c1,-5.21% (inactive),-26.1,22
Cc1ccc(-c2c[n+](CC(=O)Nc3ccccc3)c3n2CCC3)cc1,-22.1% (active),-5.22,8.16
COc1cccc(NC(=O)Nc2ccc3c(c2)OC[C@@H](C)NC[C@@H](C)[C@H](OC)CN(C)C3=O)c1,0.255% (inactive),0.1,2.58
CC(C)NC(=O)N(C)C[C@@H]1Oc2ccc(NC(=O)CCCCCC(=O)Nc3ccccc3N)cc2C(=O)N([C@@H](C)CO)C[C@H]1C,1.03% (inactive),-8.13,-0.166
C[C@@H]1CN([C@H](C)CO)C(=O)c2cc(-c3ccncc3)cnc2O[C@H]1CN(C)C,-0.119% (inactive),3.91,0.159
C[C@H](NC(=O)C[C@@H]1C[C@@H]2c3cc(NS(=O)(=O)c4ccc(F)cc4)ccc3O[C@@H]2[C@@H](CO)O1)c1ccccc1,-27.2% (active),-16.8,2.38
